Assay results reported in the antibiotic and cytotoxicity screens of Wong et al. (2023).
Screen size: about 39,000 compounds; about 3,300 (8.5%) were called active. The list comes from a sample in which actives are over-represented; it also holds similar structures and randomly drawn compounds.

These compounds were tested on HepG2 (assay: cytotoxicity call (relative viability < 0.9)). Conditions: 10 µM.

Compound | cytotoxicity call
CC(C)NC(=O)Nc1ccc2c(c1)C(=O)N([C@@H](C)CO)C[C@@H](C)[C@@H](CN(C)Cc1ccc(Oc3ccccc3)cc1)O2 | inactive
O=C(C[C@H]1CC[C@H]2[C@@H](COC[C@H](O)CN2C(=O)Nc2cccc(Cl)c2)O1)NCc1ccccc1F | inactive
Cc1cn([C@@H]2C[C@H](O)[C@@H](CO)O2)c(=O)[nH]c1=O | inactive
C[C@@H]1CCCCO[C@@H](CN(C)S(=O)(=O)c2ccc(Cl)cc2)[C@@H](C)CN([C@@H](C)CO)C(=O)c2cc(NS(=O)(=O)c3ccc(Cl)cc3)ccc2O1 | inactive
C[C@@H]1CN([C@H](C)CO)C(=O)CCCn2nncc2CO[C@@H]1CN(C)C(=O)Nc1cccc2ccccc12 | inactive
C[C@H](CO)N1C[C@H](C)[C@@H](CN(C)C(=O)Nc2ccc(F)cc2)OCCCC[C@H](C)Oc2ccc(NC(=O)Nc3ccc(C(F)(F)F)cc3)cc2C1=O | inactive
C[C@H](CO)N1C[C@H](C)[C@@H](CN(C)Cc2ccc(Oc3ccccc3)cc2)Oc2ccc(NC(=O)Nc3ccccc3)cc2C1=O | active
CC1c2cccc(O)c2C(=O)C2=C(O)C3(O)C(=O)C(C(N)=O)=C(O)C(N(C)C)C3C(O)C21.Cl (centres undefined) | inactive
CO[C@H]1O[C@H](CO)[C@@H](OC(=O)Nc2ccc3c(c2)OCO3)[C@@H]2OC(=O)[C@H](Cc3cccc(Br)c3)C/C=C/C[C@@H](Cc3cccc(Br)c3)C(=O)O[C@@H]12 | inactive
O=C(C[C@@H]1CC[C@H]2[C@@H](COC[C@H](O)CN2S(=O)(=O)c2ccccc2F)O1)NCc1ccccc1Cl | inactive
C[C@@H]1CN([C@H](C)CO)C(=O)c2cccc(NC(=O)c3ccc(-c4nccs4)cc3)c2O[C@@H]1CN(C)Cc1ccc(C(F)(F)F)cc1 | active
c1ccc(Cn2c(-c3ccc(OC[C@H](C4CCNCC4)n4c(-c5ccccc5)nc5ccccc54)cc3)nc3ccccc32)cc1 | active
CCC(CC)C(=O)N1c2ccccc2Sc2ccccc21 | inactive
C[C@@H]1CN([C@@H](C)CO)C(=O)Cc2cc(NC(=O)Nc3ccc(C(F)(F)F)cc3)ccc2O[C@H]1CN(C)C(=O)Nc1ccc(C(F)(F)F)cc1 | active
C[C@@H]1CN([C@H](C)CO)C(=O)c2cccc(NC(=O)CCCCCC(=O)Nc3ccccc3N)c2O[C@@H]1CN(C)C(=O)Nc1ccc(C(F)(F)F)cc1 | inactive
COC(=O)[C@@H](NC(=O)Cn1cc(CCC(=O)NO)nn1)c1ccccc1 | inactive
CCCCCCCCCCCCCCCc1cccc(OCC)c1C(=O)Nc1ccc(Cl)c(C(F)(F)F)c1 | inactive
COc1cccc(S(=O)(=O)Nc2ccc3c(c2)[C@H]2C[C@H](CC(=O)NC4CCCCC4)O[C@H](CO)[C@H]2O3)c1 | inactive
Cc1ccc(S(=O)(=O)N(C)C[C@H]2OCCCC[C@H](C)Oc3ccc(NC(=O)NC4CCCCC4)cc3C(=O)N([C@H](C)CO)C[C@H]2C)cc1 | inactive
Cn1cnc([N+](=O)[O-])c1Cl | inactive
COCCNC(=O)C[C@@H]1CC[C@@H]2[C@@H](COc3ccc(NC(=O)Nc4cccc(F)c4)cc3C(=O)N2C)O1 | inactive
C[C@H]1CN([C@@H](C)CO)C(=O)Cc2cc(NS(C)(=O)=O)ccc2O[C@@H]1CN(C)S(=O)(=O)c1ccccc1 | inactive
